Results taken from the supplement of paper PMC10849652.
Of roughly 7,900 targets only a part is listed; those with a hit were picked by preference. About 0.6% of all pairs of compound and target were hits. Values without a mark were called inactive.

Experiments:
Experiment in all cases: log2 fold change, soluble protein after heating vs DMSO (PISA); higher = thermal stabilisation; K562 cells, 10 uM, 30 min; active = over 0.2 and 3.5 SD of the protein, either way, in both replicates (recomputed)
[1] = compound: COC1=CC=C(C=C1)CN2C=CC3=C2C=C(C=C3)C(=O)NO
Procedure, shortened: (§1)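 K562 cells at 2×10^6 cells/mL were exposed to 10 μM compound for 30 min, then aliquots were heated for 3 min across 48°C-58°C, pooled, and extracted in PBS containing 0.5% NP-40 at 4°C. The supernatant after 21,000xg for 90 min was taken as soluble protein and measured by TMTpro 16plex LC-MS/MS with channel sums equalised. Thermal stability is reported relative to control samples, with values from duplicates. Fold changes are given on a log2 scale.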

[2] = compound: CON(C)C(=O)N1N=C(c2cc(F)ccc2F)S[C@@]1(CCCN)c1ccccc1 [filanesib]
Procedure, shortened: as §1

[3] = compound: CO[C@H]1C[C@@H]2CC[C@@H](C)[C@@](O)(O2)C(=O)C(=O)N2CCCC[C@H]2C(=O)O[C@H]([C@H](C)C[C@@H]2CC[C@H](n3cnnn3)[C@H](OC)C2)CC(=O)[C@H](C)/C=C(\C)[C@@H](O)[C@@H](OC)C(=O)[C@H](C)C[C@H](C)/C=C/C=C/C=C/1C [zotarolimus]
Procedure, shortened: as §1

[4] = compound: COc1cc(C(=O)O)ccc1NC(=O)[C@@H]1N[C@@H](CC(C)(C)C)[C@](C#N)(c2ccc(Cl)cc2F)[C@H]1c1cccc(Cl)c1F [idasanutlin]
Procedure, shortened: as §1

[5] = compound: COc1cc(Nc2ncc3c(n2)-c2ccc(Cl)cc2C(c2c(F)cccc2OC)=NC3)ccc1C(=O)O [alisertib]
Procedure, shortened: as §1

[6] = compound: COc1cc2nc(-c3cc(F)ccc3O)nc(N[C@@H]3CNC[C@H]3C(C)(C)O)c2cc1OC
Procedure, shortened: as §1

[7] = compound: COc1cc2ncnc(Nc3ccc(F)c(Cl)c3)c2cc1OCCCN1CCOCC1 [gefitinib]
Procedure, shortened: as §1

[8] = compound: COc1cccc2cc(-c3nc([C@H]4CC[C@H](C(=O)O)CC4)n4ncnc(N)c34)[nH]c12
Procedure, shortened: as §1

[9] = compound: CS(=O)(=O)CCNCc1ccc(-c2ccc3ncnc(Nc4ccc(OCc5cccc(F)c5)c(Cl)c4)c3c2)o1 [lapatinib]
Procedure, shortened: as §1

[10] = compound: CS(=O)(=O)N1CCN(Cc2cc3nc(-c4cccc5[nH]ncc45)nc(N4CCOCC4)c3s2)CC1 [pictilisib]
Procedure, shortened: as §1

[11] = compound: CS(=O)(=O)c1ccc(-c2cnc(N)c(C(=O)Nc3ccccc3)n2)cc1
Procedure, shortened: as §1

[12] = compound: C[C@@H](Oc1cc(-c2cnn(C3CCNCC3)c2)cnc1N)c1c(Cl)ccc(F)c1Cl [crizotinib]
Procedure, shortened: as §1

[13] = compound: C[C@@H]1COCCN1C2=NC(=NC(=C2)C3(CC3)S(=O)(=O)C)C4=C5C=CNC5=CC=C4
Procedure, shortened: as §1

[14] = compound: C[C@H](C1=CC=C(C=C1)C(=O)NC2=C3C=CNC3=NC=C2)N
Procedure, shortened: as §1

[15] = compound: C[C@H](Nc1ncnc2nc[nH]c12)c1cc2cccc(Cl)c2c(=O)n1-c1ccccc1 [duvelisib]
Procedure, shortened: as §1

[16] = compound: Cc1cc(Nc2cc(CN3CCOCC3)c3nc(C)c(Cc4ccc(Cl)cc4F)n3n2)n[nH]1 [gandotinib]
Procedure, shortened: as §1

[17] = compound: Cc1cc(Nc2cc(N3CCN(C)CC3)nc(Sc3ccc(NC(=O)C4CC4)cc3)n2)n[nH]1 [tozasertib]
Procedure, shortened: as §1

[18] = compound: Cc1cc(SCc2sc(-c3ccc(C(F)(F)F)cc3)nc2C)ccc1OCC(=O)O
Procedure, shortened: as §1

[19] = compound: Cc1ccc(-n2nc(C(C)(C)C)cc2NC(=O)Nc2ccc(OCCN3CCOCC3)c3ccccc23)cc1 [doramapimod]
Procedure, shortened: as §1

[20] = compound: Cc1ccc(C(=O)N(CCCN)[C@@H](c2nc3cc(Cl)ccc3c(=O)n2Cc2ccccc2)C(C)C)cc1 [ispinesib]
Procedure, shortened: as §1

Sequence of UniProt P51948 (P51948 whole entry, looked up): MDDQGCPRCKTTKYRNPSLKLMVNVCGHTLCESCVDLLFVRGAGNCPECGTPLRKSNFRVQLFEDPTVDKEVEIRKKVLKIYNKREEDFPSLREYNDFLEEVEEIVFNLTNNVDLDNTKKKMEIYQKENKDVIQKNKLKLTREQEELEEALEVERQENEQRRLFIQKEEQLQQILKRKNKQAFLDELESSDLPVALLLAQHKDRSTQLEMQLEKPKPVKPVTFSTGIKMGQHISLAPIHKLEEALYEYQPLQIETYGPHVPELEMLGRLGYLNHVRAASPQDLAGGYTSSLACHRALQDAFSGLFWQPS
Sequence of UniProt Q9H081 (Q9H081 whole entry, looked up): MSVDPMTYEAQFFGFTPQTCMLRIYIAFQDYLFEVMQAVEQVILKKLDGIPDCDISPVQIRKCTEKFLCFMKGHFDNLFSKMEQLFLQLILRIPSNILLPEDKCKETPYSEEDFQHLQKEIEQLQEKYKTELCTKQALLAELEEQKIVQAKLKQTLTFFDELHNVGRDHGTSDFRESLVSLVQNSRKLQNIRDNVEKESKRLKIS
Sequence of UniProt Q330K2 (Q330K2 whole entry, looked up): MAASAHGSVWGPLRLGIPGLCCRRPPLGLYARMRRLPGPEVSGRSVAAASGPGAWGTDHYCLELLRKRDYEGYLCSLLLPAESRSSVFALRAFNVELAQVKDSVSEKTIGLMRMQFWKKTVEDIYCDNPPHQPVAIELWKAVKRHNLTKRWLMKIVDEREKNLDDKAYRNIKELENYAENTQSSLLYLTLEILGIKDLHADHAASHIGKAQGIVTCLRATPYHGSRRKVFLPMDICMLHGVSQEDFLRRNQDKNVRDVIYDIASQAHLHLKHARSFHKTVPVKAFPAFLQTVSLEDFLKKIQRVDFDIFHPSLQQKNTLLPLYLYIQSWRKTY
Sequence of UniProt Q15021 (Q15021 whole entry, looked up): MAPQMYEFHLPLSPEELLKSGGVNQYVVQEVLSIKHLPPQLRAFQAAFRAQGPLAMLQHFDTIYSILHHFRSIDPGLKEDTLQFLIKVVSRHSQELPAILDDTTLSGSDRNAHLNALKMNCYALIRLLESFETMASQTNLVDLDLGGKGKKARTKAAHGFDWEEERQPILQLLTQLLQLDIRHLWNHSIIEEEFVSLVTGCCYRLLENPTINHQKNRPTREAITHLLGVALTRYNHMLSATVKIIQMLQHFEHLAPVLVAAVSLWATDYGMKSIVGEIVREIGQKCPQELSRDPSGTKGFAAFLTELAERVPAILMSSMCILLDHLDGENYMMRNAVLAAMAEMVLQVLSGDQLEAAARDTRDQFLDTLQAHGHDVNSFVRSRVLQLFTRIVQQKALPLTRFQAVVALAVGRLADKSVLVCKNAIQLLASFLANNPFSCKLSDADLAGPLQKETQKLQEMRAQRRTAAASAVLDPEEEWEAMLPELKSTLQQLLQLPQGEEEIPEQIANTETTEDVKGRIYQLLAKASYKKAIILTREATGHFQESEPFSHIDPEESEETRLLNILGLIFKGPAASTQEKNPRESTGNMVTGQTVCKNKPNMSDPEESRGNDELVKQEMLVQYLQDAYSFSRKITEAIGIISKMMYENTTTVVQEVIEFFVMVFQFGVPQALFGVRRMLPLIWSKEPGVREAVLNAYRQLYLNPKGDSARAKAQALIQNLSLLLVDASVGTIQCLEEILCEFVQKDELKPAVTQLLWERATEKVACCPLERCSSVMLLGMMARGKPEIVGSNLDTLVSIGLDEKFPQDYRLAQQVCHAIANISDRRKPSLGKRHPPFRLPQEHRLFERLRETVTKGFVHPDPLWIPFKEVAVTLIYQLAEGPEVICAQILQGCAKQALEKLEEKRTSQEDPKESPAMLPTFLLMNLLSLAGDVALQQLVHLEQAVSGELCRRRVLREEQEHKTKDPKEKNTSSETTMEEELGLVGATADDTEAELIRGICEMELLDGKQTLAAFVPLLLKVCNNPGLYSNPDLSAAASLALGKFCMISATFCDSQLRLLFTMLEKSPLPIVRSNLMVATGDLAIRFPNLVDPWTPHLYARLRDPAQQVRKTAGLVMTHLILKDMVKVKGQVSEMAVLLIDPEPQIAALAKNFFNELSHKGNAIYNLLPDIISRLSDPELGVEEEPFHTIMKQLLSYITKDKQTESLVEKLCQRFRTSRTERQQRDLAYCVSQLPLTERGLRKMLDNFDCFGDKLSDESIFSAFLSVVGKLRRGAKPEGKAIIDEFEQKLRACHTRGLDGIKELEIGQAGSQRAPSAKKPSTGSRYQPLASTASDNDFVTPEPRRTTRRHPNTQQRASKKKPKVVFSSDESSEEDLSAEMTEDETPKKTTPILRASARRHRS
Sequence of UniProt P55786 (P55786 whole entry, looked up): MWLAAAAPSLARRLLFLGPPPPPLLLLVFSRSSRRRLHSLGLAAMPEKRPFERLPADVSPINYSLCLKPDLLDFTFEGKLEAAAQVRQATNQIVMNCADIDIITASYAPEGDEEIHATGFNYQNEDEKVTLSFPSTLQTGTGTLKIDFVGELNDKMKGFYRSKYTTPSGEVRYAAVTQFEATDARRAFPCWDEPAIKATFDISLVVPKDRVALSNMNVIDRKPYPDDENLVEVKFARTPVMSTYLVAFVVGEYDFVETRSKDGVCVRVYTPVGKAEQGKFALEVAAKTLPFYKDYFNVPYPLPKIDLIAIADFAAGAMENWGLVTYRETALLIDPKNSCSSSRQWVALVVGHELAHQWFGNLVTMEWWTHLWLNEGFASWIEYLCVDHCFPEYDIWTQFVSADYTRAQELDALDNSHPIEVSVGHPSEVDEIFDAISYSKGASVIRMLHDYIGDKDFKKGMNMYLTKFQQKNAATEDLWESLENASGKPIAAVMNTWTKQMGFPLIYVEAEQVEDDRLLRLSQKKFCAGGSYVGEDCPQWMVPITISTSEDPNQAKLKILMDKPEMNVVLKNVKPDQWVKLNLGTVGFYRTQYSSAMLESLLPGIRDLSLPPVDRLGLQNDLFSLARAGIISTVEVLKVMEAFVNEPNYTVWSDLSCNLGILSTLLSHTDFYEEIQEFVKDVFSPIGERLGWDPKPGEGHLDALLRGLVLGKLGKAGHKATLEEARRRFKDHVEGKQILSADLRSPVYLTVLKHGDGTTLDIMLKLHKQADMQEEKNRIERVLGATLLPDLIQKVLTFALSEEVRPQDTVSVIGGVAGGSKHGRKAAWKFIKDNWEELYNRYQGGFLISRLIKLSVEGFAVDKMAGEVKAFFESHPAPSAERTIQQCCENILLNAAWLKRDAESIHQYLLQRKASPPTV
Sequence of UniProt Q16621 (Q16621 whole entry, looked up): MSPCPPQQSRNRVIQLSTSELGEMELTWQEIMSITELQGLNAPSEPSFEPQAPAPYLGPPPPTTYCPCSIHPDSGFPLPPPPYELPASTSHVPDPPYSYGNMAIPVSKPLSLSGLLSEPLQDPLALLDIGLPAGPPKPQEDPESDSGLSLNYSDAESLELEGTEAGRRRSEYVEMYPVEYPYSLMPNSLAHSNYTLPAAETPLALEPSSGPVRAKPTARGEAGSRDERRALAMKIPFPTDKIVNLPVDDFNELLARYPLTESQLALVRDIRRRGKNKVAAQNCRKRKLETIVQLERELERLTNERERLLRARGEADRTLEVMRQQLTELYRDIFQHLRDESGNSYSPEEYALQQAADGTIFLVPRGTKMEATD
Sequence of UniProt P22059 (P22059 whole entry, looked up): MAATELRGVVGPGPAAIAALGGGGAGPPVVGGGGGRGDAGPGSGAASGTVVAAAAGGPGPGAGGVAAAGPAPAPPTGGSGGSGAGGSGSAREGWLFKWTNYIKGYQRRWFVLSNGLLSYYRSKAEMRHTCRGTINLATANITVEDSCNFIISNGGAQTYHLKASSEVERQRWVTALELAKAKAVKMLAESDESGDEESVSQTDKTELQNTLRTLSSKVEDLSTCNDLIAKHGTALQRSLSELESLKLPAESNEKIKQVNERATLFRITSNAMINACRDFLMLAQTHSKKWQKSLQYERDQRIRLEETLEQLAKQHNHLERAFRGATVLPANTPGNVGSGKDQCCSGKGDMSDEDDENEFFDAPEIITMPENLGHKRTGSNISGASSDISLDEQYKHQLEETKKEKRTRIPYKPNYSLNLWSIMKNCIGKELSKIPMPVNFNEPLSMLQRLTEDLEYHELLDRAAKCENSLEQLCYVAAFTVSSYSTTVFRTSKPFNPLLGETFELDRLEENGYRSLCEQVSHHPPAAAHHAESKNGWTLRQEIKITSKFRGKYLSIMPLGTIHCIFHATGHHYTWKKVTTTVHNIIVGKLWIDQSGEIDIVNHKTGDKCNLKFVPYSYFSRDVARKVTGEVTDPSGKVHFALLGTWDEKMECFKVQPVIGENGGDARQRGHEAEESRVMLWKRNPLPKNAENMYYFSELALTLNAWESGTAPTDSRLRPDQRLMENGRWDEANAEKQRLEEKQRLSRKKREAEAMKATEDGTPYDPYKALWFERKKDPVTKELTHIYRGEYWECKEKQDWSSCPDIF
Sequence of UniProt P49757 (P49757 whole entry, looked up): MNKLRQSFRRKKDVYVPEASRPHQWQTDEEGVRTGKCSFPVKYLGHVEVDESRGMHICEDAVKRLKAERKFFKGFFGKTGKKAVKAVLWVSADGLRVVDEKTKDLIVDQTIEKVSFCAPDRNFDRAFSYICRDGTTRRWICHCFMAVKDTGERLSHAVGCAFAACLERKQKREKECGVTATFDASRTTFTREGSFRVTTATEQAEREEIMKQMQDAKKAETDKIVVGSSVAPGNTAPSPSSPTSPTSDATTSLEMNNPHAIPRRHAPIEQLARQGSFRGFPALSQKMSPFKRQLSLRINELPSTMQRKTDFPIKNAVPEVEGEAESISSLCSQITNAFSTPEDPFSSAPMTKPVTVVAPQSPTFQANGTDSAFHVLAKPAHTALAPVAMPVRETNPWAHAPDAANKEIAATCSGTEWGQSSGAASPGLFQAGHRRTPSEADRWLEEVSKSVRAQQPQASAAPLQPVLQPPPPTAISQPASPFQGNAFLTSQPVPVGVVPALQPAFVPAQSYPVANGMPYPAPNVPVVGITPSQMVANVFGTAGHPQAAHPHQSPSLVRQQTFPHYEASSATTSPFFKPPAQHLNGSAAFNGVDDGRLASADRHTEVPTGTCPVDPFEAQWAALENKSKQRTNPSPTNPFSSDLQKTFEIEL

Row | Target | log2 fold change [1] | log2 fold change [2] | log2 fold change [3] | log2 fold change [4] | log2 fold change [5] | log2 fold change [6] | log2 fold change [7] | log2 fold change [8] | log2 fold change [9] | log2 fold change [10] | log2 fold change [11] | log2 fold change [12] | log2 fold change [13] | log2 fold change [14] | log2 fold change [15] | log2 fold change [16] | log2 fold change [17] | log2 fold change [18] | log2 fold change [19] | log2 fold change [20]
1 | NDUFAF6 (UniProt Q330K2) | 0.183 | -0.177 | -0.006 | 0.03 | -0.199 | -0.165 | -0.018 | 0.061 | -0.007 | 0 | -0.052 | -0.197 | 0.182 | -0.025 | 0.144 | -0.167 | -0.051 | 0.027 | -0.065 | -0.273
2 | MNAT1 (UniProt P51948) | -0.025 | 0.073 | 0.011 | 0.021 | -0.047 | -0.04 | -0.039 | 0.036 | 0.009 | -0.016 | 0.007 | 0.02 | -0.068 | -0.036 | 0.007 | 0.024 | 0.015 | 0.005 | -0.057 | 0.089
3 | NOSIP (UniProt Q9Y314) | -0.069 | 0.143 | -0.018 | 0.029 | 0.166 | 0.174 | 0.156 | -0.053 | -0.046 | -0.067 | 0.108 | 0.329 | -0.08 | -0.03 | 0.118 | -0.118 | 0.191 | 0.257 | -0.113 | 0.133
4 | OSTM1 (UniProt Q86WC4) | -0.012 | -0.122 | 0.007 | 0.002 | -0.015 | -0.09 | -0.066 | 0.002 | 0.056 | 0.055 | -0.014 | -0.244 | 0.028 | -0.021 | -0.017 | -0.225 | -0.003 | -0.033 | 0.041 | -0.308 (active)
5 | NPEPPS (UniProt P55786) | 0.22 (active) | -0.056 | 0.338 (active) | -0.072 | -0.017 | 0.037 | -0.026 | 0.066 | -0.002 | -0.001 | 0.019 | -0.14 | 0.122 | -0.039 | 0.063 | -0.03 | -0.066 | -0.012 | 0.013 | 0.082
6 | NFE2 (UniProt Q16621) | 0.135 | 0 | 0.146 | 0.023 | -0.056 | -0.032 | -0.008 | 0.014 | 0.007 | 0.05 | -0.006 | -0.052 | -0.001 | -0.031 | 0.008 | -0.091 | 0.077 | -0.015 | 0.049 | 0.033
7 | NCAPD2 (UniProt Q15021) | 0.025 | -0.006 | 0.061 | -0.072 | -0.005 | 0.092 | 0.029 | -0.138 | -0.024 | 0.059 | 0.018 | -0.024 | 0.004 | 0.093 | 0.035 | -0.077 | 0.092 | 0.109 | -0.049 | -0.029
8 | NUMB (UniProt P49757) | -0.051 | 0.074 | 0.015 | 0 | -0.064 | 0.04 | 0.027 | -0.017 | 0.012 | 0.076 | 0.056 | -0.189 | 0.07 | -0.068 | -0.05 | -0.06 | -0.082 | 0.006 | -0.012 | -0.073
9 | OAT (UniProt P04181) | -0.028 | -0.183 | 0.03 | -0.054 | -0.025 | -0.095 | 0.011 | 0.004 | -0.076 | 0.12 | -0.003 | -0.123 | 0.053 | -0.083 | 0.032 | -0.03 | -0.102 | 0.018 | 0.037 | -0.233 (active)
10 | MXRA7 (UniProt P84157) | -0.248 | 0.135 | 0.023 | -0.066 | -0.017 | -0.007 | 0.058 | 0.067 | 0 | -0.053 | 0.043 | -0.012 | 0.051 | -0.138 | -0.069 | -0.122 | 0.005 | 0.047 | 0.035 | 0.103
11 | MIS12 (UniProt Q9H081) | 0.079 | 0.004 | 0.077 | -0.011 | 0.06 | 0.035 | 0.026 | 0.032 | -0.048 | -0.005 | 0.016 | -0.064 | -0.03 | -0.099 | 0.037 | -0.012 | 0.153 | 0.009 | -0.019 | -0.034
12 | OSBP (UniProt P22059) | -0.018 | 0.009 | 0.007 | -0.019 | -0.046 | 0.086 | 0.019 | -0.009 | 0 | 0.004 | -0.015 | 0.057 | 0.025 | -0.043 | 0.074 | -0.025 | -0.009 | 0.016 | -0.028 | 0.216 (active)
13 | OXA1L (UniProt Q15070) | -0.023 | -0.123 | 0.009 | -0.029 | 0.003 | -0.186 | -0.004 | 0.053 | 0.013 | 0.058 | -0.042 | -0.064 | 0.004 | -0.018 | 0.021 | 0.012 | 0.005 | 0.018 | -0.01 | -0.1
14 | MRPS27 isoform 2 (UniProt Q92552) | 0.062 | 0.029 | 0.068 | -0.124 | -0.05 | -0.024 | 0.016 | -0.014 | 0.036 | -0.038 | -0.017 | -0.062 | 0.005 | 0.097 | 0.029 | 0.094 | 0.002 | 0.096 | 0.013 | -0.304 (active)
15 | NCOR1 (UniProt O75376) | -0.07 | 0.078 | 0.069 | 0.004 | -0.086 | 0.128 | -0.018 | 0.064 | -0.119 | 0.135 | -0.078 | 0.017 | 0.15 | -0.064 | 0.063 | -0.007 | 0.004 | -0.061 | -0.044 | 0.004
16 | OGFR (UniProt Q9NZT2) | -0.005 | 0.048 | 0.137 | -0.042 | -0.157 | 0.023 | -0.015 | -0.152 | 0 | 0.019 | 0.074 | -0.067 | 0.034 | 0.19 | -0.016 | -0.058 | 0.021 | 0.133 | 0.082 | -0.068
